Reference: PubChem BioAssay (NCATS)
Inconclusive results are not listed. The source made the active and inactive calls. Unless noted, the call rests on the fitted dose curve; in most records, active means well fitted curve in the direction sought with a large enough effect; inconclusive means small, poorly fitted or top-dose-only effect, or another doubt; inactive means no such curve, though single readings can be large; an effect the other way counts as inactive or inconclusive.

Columns and labels:
[1] = Cell Viability - BJ (AID 421; calls by dose curve;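 further: potency means the concentration at half of the fitted maximal effect; cells exposed to compound for 40 hours at 37 °C before readout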); details: BJ fibroblast viability, qHTS
Procedure, shortened: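 Cytotoxicity as drop in intracellular ATP (CellTiter-Glo, 20 min RT) after 40 hr compound exposure of BJ fibroblasts at 37 °C. Titrations scaled between DMSO and 100 uM tamoxifen, Hill-fitted for AC50.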

[2] = Cell Viability - Jurkat (AID 426;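 active means dose-dependent loss of cell ATP signal giving a full or clear fitted curve, ranked by lower potency value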; further: potency means the concentration at half of the fitted maximal effect); details: qHTS
Procedure, shortened: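 Jurkat (Clone E6-1) cells, 5000/well in complete medium, exposed to compounds for 40 hr at 37C; intracellular ATP measured by CellTiter-Glo luminescence after 20 min at room temperature. AC50 from Hill fits.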

[3] = Cell Viability - Hek293 (AID 427;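 active means compounds whose dose-response curve shows a full or clear partial loss of cell viability, called from curve shape rather than a numeric limit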;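 further: potency means the concentration at half of the fitted maximal effect; cells exposed to compound for 40 hours at 37 °C before reading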); details: qHTS
Procedure, shortened: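 Luminescent ATP content (CellTiter-Glo, 20 min at room temperature) was measured after a 40 hr, 37 °C compound exposure of HEK293 cells. AC50 values came from Hill-equation fits of qHTS concentration-response data normalized to DMSO and 100 uM tamoxifen.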

[4] = Cell Viability - HepG2 (AID 433; calls by dose curve;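 further: potency means the concentration at half of the fitted maximal effect; potency for ATP loss meaning cytotoxicity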); details: qHTS
Procedure, shortened: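 In this qHTS format, a 40 h, 37 °C compound incubation of HepG2 cells in complete medium precedes a 20 min CellTiter-Glo step at room temperature. Tamoxifen and doxorubicin serve as positive controls; Hill-equation fits yield AC50.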

[5] = Cell Viability - MRC5 (AID 434; calls by dose curve;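 further: potency means the concentration at half of the fitted maximal effect; potency reflects cytotoxicity seen as loss of intracellular ATP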); details: MRC5 lung fibroblast viability, qHTS
Procedure, shortened: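 MRC5 normal human lung fibroblasts (1500/well) were treated with compounds for 40 hr at 37 °C in complete medium, and viable cells were measured as intracellular ATP by CellTiter-Glo luminescence. AC50 came from Hill fits, normalized to DMSO and 100 uM tamoxifen.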

[6] = molecular target: Mitogen-activated protein kinase 10 (Mus musculus) (UniProt Q61831); test: JNK3 AlphaScreen Assay (AID 530; active means well fitted curve in either direction with a large enough effect, not every such curve was filed as active;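 further: kinase came from lysate of stimulated human HepG2 cells; signal reports phosphorylation of biotinylated GST-cJun 1-79 at Ser73 with 10 µM ATP; on the % scale 0 is the no-effect control and ±100 the full control effect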)
Procedure, shortened: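 Inhibitors reduce antibody binding to phosphorylated biotin-cJun, lowering AlphaScreen luminescence. Lysates from HepG2 cells pre-activated by IL-1beta plus TNF-alpha supplied JNK3; compounds were titrated.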

[7] = Cell Viability - N2a (AID 540); details: N2a mouse neuroblastoma cell viability; activity change, negative = cytotoxicity: at 92.2 µM (top of the series);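 further: plate controls were DMSO alone for no effect and tamoxifen control for full effect; nearly all actives have a fitted effect of over 45% in size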
Procedure, shortened: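 Mouse neuroblastoma N2a cells, 1500/well, exposed to compounds 40 h at 37 °C in complete medium. Viability measured as cellular ATP by CellTiter-Glo luminescence; AC50 from Hill fits of concentration-response.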

[8] = Cell Viability - NIH 3T3 (AID 541); details: NIH 3T3 cell viability, qHTS; activity change, negative = cytotoxicity: at 92.2 µM (top of the series);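 further: plate controls were DMSO alone for no effect and tamoxifen positive control for full effect; nearly all actives have a fitted effect of over 25% in size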
Procedure, shortened: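 Mouse NIH 3T3 fibroblasts, 1000 cells/well, rested 5 hr at 37 °C, then exposed to compound for 40 hr at 37 °C in complete medium. Viability read as intracellular ATP by CellTiter-Glo luminescence; AC50 from Hill-equation fits of concentration-response data.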

[9] = Cell Viability - HUV-EC-C (AID 542); further: on the % scale 0 is the no-effect control and ±100 the full control effect; nearly all actives have a fitted effect of over 35% in size
Procedure, shortened: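 HUV-EC-C human vascular endothelial cells, 1000/well, exposed to compound for 40 hr at 37 °C in complete medium. Intracellular ATP was read by CellTiter-Glo luminescence. AC50 came from Hill-equation fits of concentration-response data.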

[10] = Cell Viability - H-4-II-E (AID 543); further: on the % scale 0 is the no-effect control and ±100 the full control effect; nearly all actives have a fitted effect of over 35% in size
Procedure, shortened: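 Rat hepatoma H-4-II-E cells, 1500 per well, treated 40 h at 37 °C in complete medium. Cellular ATP read by CellTiter-Glo luminescence; AC50 from Hill fits of concentration-response.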

[11] = Cell Viability - SH-SY5Y (AID 544); further: nearly all actives have a fitted effect of over 55% in size
Procedure, shortened: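 SH-SY5Y human neuroblastoma cells (1500/well) incubated 5 h, then compound-treated 40 h at 37 °C in complete medium. Viability read as intracellular ATP by CellTiter-Glo luminescence after 20 min; AC50 from Hill-equation fits of qHTS concentration-response.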

[12] = Cell Viability - Renal Proximal Tubule (AID 545); details: renal proximal tubule cells viability, primary cells of rat origin; at 91.7 µM (top of the series); further: nearly all actives have a fitted effect of over 40% in size
Procedure, shortened: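 In this qHTS format, normal rat kidney-derived proximal tubule cells in complete culture medium receive compound titrations, then sit 40 hours at 37 °C before luciferase-based ATP quantitation; potency is reported as AC50 from concentration-response curves.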

[13] = Cell Viability - Mesenchymal (AID 546); details: mesenchymal cells viability, qHTS; activity change, negative = cytotoxicity: at 91.7 µM (top of the series);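 further: cells exposed to compound for 40 hours before reading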
Procedure, shortened: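 Normal human renal glomerulus-derived kidney mesenchymal cells, 1000 per well in complete medium, were treated with compounds for 40 hr at 37 °C. Viability was read as intracellular ATP by CellTiter-Glo luminescence; AC50 values came from Hill-equation fits of qHTS concentration-response data.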

[14] = Cellular Toxicity (caspase-3) HepG2 (AID 654);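 further: cells exposed to compound for 16 hours before reading; 0% = DMSO alone and 100% = caspase signal from 100 µM tamoxifen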
Procedure, shortened: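 HepG2 cells (1500/well) were treated 16 h at 37 °C in complete medium, then caspase 3/7 activity was read by Caspase-Glo luminescence. Data were normalized to DMSO and 100 uM tamoxifen; AC50 came from Hill-equation fits of qHTS concentration-response.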

[15] = Cellular Toxicity (caspase-3) Jurkat (AID 655); details: Jurkat caspase-3 activation, luminescence, DMSO = 0%, tamoxifen = 100%; at 92.2 µM (top of the series);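 further: cells exposed to compound for 16 h at 37 °C before reading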
Procedure, shortened: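 qHTS in human Jurkat T-cell leukemia line: 16 hr compound treatment at 37 °C, caspase-3/7 activity measured by Caspase-Glo luminescence. AC50 derived from Hill equation.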

[16] = Cellular Toxicity (caspase-3) HUV-EC-C (AID 656)
Procedure, shortened: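 Concentration-dependent caspase 3/7 induction was assessed in HUV-EC-C cells exposed for 16 hours. Data scaled between DMSO and tamoxifen (100 uM) controls.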

[17] = Cellular Toxicity (caspase-3) SHSY5Y (AID 657)
Procedure, shortened: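 Readout: caspase-cleaved peptide-aminoluciferin substrate driving luciferase light in SH-SY5Y neuroblastoma cells after 16 h treatment. Response normalized to DMSO and 10 uM staurosporine controls.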

[18] = Cellular Toxicity (caspase-3) MRC-5 (AID 659);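 further: 0% = DMSO basal and 100% = 10 µM staurosporine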
Procedure, shortened: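 Luminescence from caspase-cleaved aminoluciferin substrate (Caspase-Glo 3/7, 1 hr RT) reports caspase 3/7 activity in MRC-5 lung fibroblasts after 16 hr compound exposure. Normalized to DMSO basal and 10 uM staurosporine as 100%; AC50 from Hill fits.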

[19] = Cellular Toxicity (caspase-3) Mesangial (AID 660);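 further: cells exposed to compound for 16 h before the caspase read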
Procedure, shortened: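 Human renal glomerular mesangial cells, 1000/well, 5 h at 37 C before 16 h compound treatment. Caspase-Glo 3/7 luminescence after 20 min; normalized to DMSO and 100 uM tamoxifen, AC50 from Hill fit.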

[20] = Cellular Toxicity (caspase-3) SK-N-SH (AID 661);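 further: 0% = DMSO basal and 100% = 10 µM staurosporine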
Procedure, shortened: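 Human SK-N-SH neuroblastoma cells, 1500/well, were exposed to compounds for 16 hours at 37 °C. Caspase-Glo 3/7 luminescence was normalized to DMSO (basal) and 10 uM staurosporine (100%), and AC50 came from a Hill fit.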

[21] = Cellular Toxicity (caspase-3) H-4-II-E (AID 663); details: Potency: caspase-3 activation;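 further: cells exposed to compound for 16 hr before readout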
Procedure, shortened: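 Luminescence from caspase-cleaved aminoluciferin substrate, read 20 min after reagent addition, reports caspase 3/7 activation in rat H-4-II-E cells after 16 hr compound exposure. Normalized to DMSO (basal) and 100 uM tamoxifen (100%); AC50 from Hill fits.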

[22] = Cellular Toxicity (caspase-3) Hek293 (AID 664);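 further: cells exposed to compound for 16 h at 37 °C before readout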
Procedure, shortened: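 HEK293 cells in complete medium treated 16 h at 37 °C, then Caspase-Glo 3/7 luminescence read after 20 min at room temperature. Normalized to DMSO and 100 uM tamoxifen; AC50 from Hill fit of concentration-response.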

[23] = Cellular Toxicity (caspase-3) N2a (AID 665);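 further: compound exposure lasted 16 h at 37 °C before readout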
Procedure, shortened: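 Mouse N2a neuroblastoma cells, 1500 per well, treated 16 h at 37 °C in complete medium; caspase-3/7 activity by Caspase-Glo luminescence after 1 h. Normalized to DMSO and 10 uM staurosporine; AC50 from Hill fits.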

[24] = Cellular Toxicity (caspase-3) NIH 3T3 (AID 666);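 further: 0% = DMSO basal and 100% = 100 µM tamoxifen stimulation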
Procedure, shortened: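 Mouse NIH 3T3 fibroblasts (1000/well) treated 16 h at 37 C; caspase-3/7 activity measured by Caspase-Glo 3/7 luminescence after 20 min. Normalized to DMSO and 100 uM tamoxifen; AC50 from Hill fits.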

[25] = Cellular Toxicity (caspase-3) Renal Proximal Tubule (AID 667);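 further: cells exposed to compound for 16 hours at 37 °C before detection; 0% = DMSO basal and 100% = 10 µM staurosporine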
Procedure, shortened: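 Caspase-Glo 3/7 read-out, rat primary kidney proximal tubule cells. Compound exposure 16 h, 37 °C; detection after 1 h at RT. Activity scaled to DMSO and 10 uM staurosporine.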

[26] = molecular target: Cytochrome P450 3A4 (Homo sapiens) (UniProt P08684); test: qHTS Assay for Inhibitors and Substrates of Cytochrome P450 3A4 (AID 884); further: on the % scale 0 is the no-effect control and ±100 the full control effect; nearly all actives have a fitted effect of over 50% in size
Procedure, shortened: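 20 nM human CYP3A4 with 25 uM Luciferin-PPXE (at KM) in 200 mM KPO4, preincubated 10 min with compound; NADPH regeneration started a 60 min RT reaction. Luciferin detected by luminescence, normalized to 57 uM ketoconazole as full inhibition.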

[27] = MultiTox-Fluor Cytotoxicity Assay - LYMP1-001 - Dead Cells (AID 946)
Procedure, shortened: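 Cytotoxicity as increased dead-cell protease fluorescence (bis-AAF-R110, 485/520 nm), read 60 min after MultiTox-Fluor reagent. Human lymphoblastoid line exposed 16 h; Hill-fitted AC50, with DMSO as 0% and 15 uM tetraoctylammonium bromide as 100%.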

[28] = MultiTox-Fluor Cytotoxicity Assay - LYMP1-001 - Live Cells (AID 947);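 further: 0% = DMSO only and full inhibition = tetraoctylammonium bromide control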
[29] = Cell Viability - LYMP1-002 - Assay at 16 hr (AID 948);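 further: 0% = DMSO alone and full effect = 92 µM tetraoctylammonium bromide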
Procedure, shortened: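 In this qHTS, lymphoblastoid LYMP1-002 cells (human) receive compounds for 16 hr at 37 C. Viability is taken from CellTiter-Glo ATP luminescence, and AC50 derives from standard Hill fits.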

[30] = MultiTox-Fluor Cytotoxicity Assay - LYMP1-002 - Live Cells (AID 955); further: on the % scale 0 is the no-effect control and ±100 the full control effect
Procedure, shortened: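 Human lymphoblastoid LYMP1-002 cells, 2500/well, treated 16 h at 37 C in complete medium. Live-cell protease activity via GF-AFC fluorescence (Ex/Em 405/510) after 60 min reagent incubation; AC50 from Hill fits.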

[31] = MultiTox-Fluor Cytotoxicity Assay - LYMP1-002 - Dead Cells (AID 960); further: nearly all actives have a fitted effect of over 60% in size
Procedure, shortened: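 Human lymphoblastoid LYMP1-002 cells, 2500/well, treated 16 h at 37 C; dead-cell protease cleavage of bis-AAF-R110 read by fluorescence (485/520); normalized to DMSO and 15 uM tetraoctylammonium bromide; AC50 from Hill fit.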

[32] = MultiTox-Fluor Cytotoxicity Assay - LYMP1-003 - Dead Cells (AID 961); further: nearly all actives have a fitted effect of over 70% in size
Procedure, shortened: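 Dead-cell protease release, detected as bis-AAF-R110 fluorescence at 485/520 nm, was measured in LYMP1-003 cells after 16 h compound treatment at 37 C. AC50 values came from Hill-modeled qHTS curves normalized to DMSO (0%) and 15 uM tetraoctylammonium bromide (100%).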

[33] = MultiTox-Fluor Cytotoxicity Assay - LYMP1-003 - Live Cells (AID 962);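 further: 0% = DMSO only and full loss = 92 µM tetraoctylammonium bromide; cytotoxic hits lower the live-cell protease signal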
Procedure, shortened: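 LYMP1-003 lymphoblastoid cells, 2500/well in complete medium, treated 16 h at 37 C; live-cell protease cleavage of GF-AFC read by fluorescence (Ex/Em 405/510) after 60 min reagent; AC50 from Hill fits of concentration-response.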

[34] = Cell Viability - LYMP1-003 - Assay at 24 hr (AID 963);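 further: plate controls were DMSO only for no effect and tetraoctylammonium bromide positive control for full effect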
Procedure, shortened: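 Human lymphoblastoid LYMP1-003 cells, 2500/well, treated 24 h at 37 C in complete medium. Viability read as intracellular ATP by CellTiter-Glo luminescence after 30 min at room temperature; AC50 from Hill-equation fits of qHTS concentration-response.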

[35] = Cell Viability - LYMP1-003 - Assay at 40 hr (AID 964); further: on the % scale 0 is the no-effect control and ±100 the full control effect; nearly all actives have a fitted effect of over 60% in size
Procedure, shortened: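 LYMP1-003 human lymphoblastoid cells, 2500/well, preincubated 5 h at 37 C, then treated with compound for 40 h at 37 C. Intracellular ATP read by CellTiter-Glo luminescence after 30 min at room temperature; AC50 from Hill-equation fits.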

[36] = Cell Viability - LYMP2-003 (AID 965);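 further: cells exposed to compounds for 24 h before reading; 0% = DMSO only and full effect = 92 µM tetraoctylammonium bromide; nearly all actives have a fitted effect of over 50% in size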
Procedure, shortened: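 qHTS, human lymphoblastoid line, 2500 cells/well, complete medium. 24 h drug, 37 C. ATP-based luminescent readout; Hill-fit AC50.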

[37] = Cell Viability - LYMP2-009 (AID 968);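 further: 0% = DMSO alone and the full-kill end = tetraoctylammonium bromide at 92 µM; nearly all actives have a fitted effect of over 55% in size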
[38] = Cell Viability - LYMP2-011 (AID 969);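 further: 0% = DMSO only and full inhibition = 92 µM tetraoctylammonium bromide; nearly all actives have a fitted effect of over 60% in size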
Procedure, shortened: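 2500 cells/well in complete medium, compound-treated 24 h at 37 C. Viability read as intracellular ATP by CellTiter-Glo luminescence after 30 min at room temperature. AC50 from Hill fits of qHTS concentration-response data.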

[39] = Cell Viability - LYMP2-013 (AID 970);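 further: 0% = DMSO only and full inhibition = tetraoctylammonium bromide control; nearly all actives have a fitted effect of over 55% in size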
Procedure, shortened: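 Human lymphoblastoid LYMP2-013 cells, 2500/well, treated 24 h at 37 C in complete medium; viability as intracellular ATP by CellTiter-Glo luminescence after 30 min. AC50 from Hill fits of qHTS concentration-response.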

[40] = Cell Viability - LYMP2-015 (AID 971);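 further: 0% = DMSO only and full effect = 92 µM tetraoctylammonium bromide; nearly all actives have a fitted effect of over 55% in size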
Procedure, shortened: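 LYMP2-015 human lymphoblastoid cells (2500/well) in complete medium, compound-treated 24 h at 37 C; viability read as cellular ATP by CellTiter-Glo luminescence after 30 min at room temperature. AC50 from Hill-equation fits of qHTS concentration-response data.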

[41] = Cell Viability - LYMP2-017 (AID 972)
Procedure, shortened: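 LYMP2-017 human lymphoblastoid cells (2500/well) settled 5 hr at 37 C, then exposed to compound 24 hr at 37 C in complete medium. Viability taken as intracellular ATP by CellTiter-Glo luminescence after 30 min at RT; AC50 from Hill fits.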

[42] = Cell Viability - LYMP2-019 (AID 973)
Procedure, shortened: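 Human lymphoblastoid LYMP2-019 cells (2500/well) preincubated 5 h at 37 C, then treated 24 h at 37 C in complete medium. Viability by CellTiter-Glo ATP luminescence after 30 min at room temperature; AC50 from Hill fits.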

Sequence of Cytochrome P450 3A4 (Homo sapiens) (P08684 whole entry, looked up): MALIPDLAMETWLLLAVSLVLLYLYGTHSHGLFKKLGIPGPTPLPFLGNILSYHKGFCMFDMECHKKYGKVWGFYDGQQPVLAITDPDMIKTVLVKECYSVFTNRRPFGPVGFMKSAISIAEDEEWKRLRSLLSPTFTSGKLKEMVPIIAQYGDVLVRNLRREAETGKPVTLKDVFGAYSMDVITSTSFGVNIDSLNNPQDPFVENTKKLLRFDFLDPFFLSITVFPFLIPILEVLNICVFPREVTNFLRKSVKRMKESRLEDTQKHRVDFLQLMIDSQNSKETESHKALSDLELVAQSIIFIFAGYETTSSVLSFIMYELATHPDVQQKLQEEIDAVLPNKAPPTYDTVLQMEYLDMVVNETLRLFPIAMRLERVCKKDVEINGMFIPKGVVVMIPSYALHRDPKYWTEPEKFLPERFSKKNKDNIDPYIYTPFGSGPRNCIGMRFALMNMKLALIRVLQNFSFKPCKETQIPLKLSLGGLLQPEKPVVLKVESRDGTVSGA

O=C1CCc2ccccc2O1
inactive: Potency [1] > 92 µM | Potency [2] > 92 µM | Potency [3] > 92 µM | Potency [4] > 92 µM | Potency [5] > 92 µM | Potency [6] | activity change, negative = cytotoxicity [7] 7.64% | Potency [8] | outcome [9] | Potency [10] | Potency [11] | activity change, negative = cytotoxicity [12] -10.3% | activity change, negative = cytotoxicity [13] 7.71% | outcome [14] | caspase-3 activation [15] 1.5% | outcome [16] | outcome [17] | outcome [18] | outcome [19] | outcome [20] | Potency [21] | outcome [22] | outcome [23] | outcome [24] | outcome [25] | Potency [26] | Potency [27] | Potency [28] | Potency [29] | Potency [30] | Potency [31] | Potency [32] | Potency [33] | Potency [34] | Potency [35] | Potency [36] | Potency [37] | Potency [38] | Potency [39] | Potency [40] | Potency [41] | Potency [42]
